# ROC1-CUL1 inh: inhibitors of human ROC1-CUL1 ubiquitin ligase activity | in vitro K48 di-Ub FRET, acceptor:donor ratio, 45 min | actives 0.6% (n = 140,000) | inhibition, % at 10 µM; in the data active = inhibition above about 25%
# Target sequence (P62877 whole entry, looked up): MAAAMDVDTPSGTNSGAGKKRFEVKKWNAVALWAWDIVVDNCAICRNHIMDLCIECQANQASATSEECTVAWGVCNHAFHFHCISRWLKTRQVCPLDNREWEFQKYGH
# Target sequence (Q13616 whole entry, looked up): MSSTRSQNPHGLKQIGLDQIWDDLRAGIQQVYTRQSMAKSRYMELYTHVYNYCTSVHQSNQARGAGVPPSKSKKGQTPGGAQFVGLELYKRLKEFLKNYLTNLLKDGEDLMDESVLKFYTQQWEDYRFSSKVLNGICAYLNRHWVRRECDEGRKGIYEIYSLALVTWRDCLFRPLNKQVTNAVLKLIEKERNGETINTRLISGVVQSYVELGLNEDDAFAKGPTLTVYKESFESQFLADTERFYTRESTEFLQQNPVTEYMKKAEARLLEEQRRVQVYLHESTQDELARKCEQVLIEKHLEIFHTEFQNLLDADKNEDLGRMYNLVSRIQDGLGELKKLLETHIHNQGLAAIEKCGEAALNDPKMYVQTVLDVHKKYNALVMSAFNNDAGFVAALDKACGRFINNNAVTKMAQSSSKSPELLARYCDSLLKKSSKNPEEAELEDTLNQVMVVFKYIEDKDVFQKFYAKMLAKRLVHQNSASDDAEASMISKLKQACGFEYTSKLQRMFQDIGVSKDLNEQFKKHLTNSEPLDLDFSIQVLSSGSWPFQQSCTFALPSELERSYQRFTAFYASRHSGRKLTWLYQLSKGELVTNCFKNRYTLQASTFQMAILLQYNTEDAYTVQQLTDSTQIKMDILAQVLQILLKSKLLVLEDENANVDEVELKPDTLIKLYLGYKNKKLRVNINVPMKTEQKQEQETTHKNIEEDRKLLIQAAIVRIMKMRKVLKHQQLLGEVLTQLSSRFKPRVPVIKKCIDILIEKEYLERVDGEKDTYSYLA
# Hits are given with their value; i = inactive. The sample as a whole holds a higher share of hits than the screen did.
SMILES,ROC1-CUL1 inh
Cc1cc(C=C2C(=O)NC(=S)NC2=O)c(C)n1-c1cccc(C(F)(F)F)c1,26
C=CCOc1cccc(C=C2C(=O)NC(=O)NC2=O)c1,i
Cc1ccc2c(c1)C1CN(C)CCC1N2S(C)(=O)=O (stereo not given),i
CN(C)c1ncc(CN2CCCC(C(=O)c3ccc4c(c3)OCO4)C2)s1 (stereo not given),i
c1ccc(CN2C3Sc4ncccc4C2Sc2ncccc23)cc1,i
COc1ccc(C(=O)OC2(C(=O)O)c3ccccc3-c3ccccc32)cc1,i
O=C(O)c1ccc2c(c1)C1C(Cl)C(Sc3ccccc3[N+](=O)[O-])CC1C(c1ccccc1Cl)N2 (stereo not given),i
CNC(=O)Oc1c(Br)cc2sc(=O)oc2c1Br,34
COc1cc(C=C2C(=O)N(c3ccc(C)cc3)C(=S)N(c3ccc(C)cc3)C2=O)cc(Br)c1O,i
COc1ccc(N2C(=O)/C(=C/c3cc(C)n(-c4ccc(C(=O)O)cc4C)c3C)C(=O)NC2=S)c(OC)c1,37
Cc1cc(C=C2C(=O)NC(=S)NC2=O)c(C)n1-c1ccc2c(c1)OCO2,52
Clc1ccc(Cl)c(NC2=NCCCS2)c1,i
COc1ccc(C=C2C(=NN)C3CCN2CC3)cc1OC,i
CN(C)C(=O)Oc1c(Br)cc(Br)c2cccnc12,i
C[N+]12CCC(CC1)/C(=N\OC(c1ccc(F)cc1)c1ccc(F)cc1)C2,i
c1cc(N2CCNCC2)ccc1C1CCCC1,i
O=C1C(=O)c2cccc3cccc1c23,i
CO[C@H]1[C@H](NC(=O)c2ccncc2)c2ccccc2C12CCN(C(=O)C1C(C)(C)C1(C)C)CC2,i
COc1cc(C=C2C(=O)NC(=S)NC2=O)ccc1OCc1ccc(F)cc1,i
CCOc1ccc(C2=C(C=C3C(=O)NC(=O)NC3=O)C(c3ccccc3C)c3ccccc3O2)cc1 (stereo not given),i
Cc1ccc2c(c1)c1c3n2CNCC3CCC1 (stereo not given),i
CN(C)CCc1ccccc1Sc1ccccc1,i
O=C1NC(=S)NC(=O)C1=Cc1cn(Cc2ccc(Cl)cc2Cl)c2ccccc12,i
O=C1NC(=S)NC(=O)C1=Cc1c(Cl)cccc1Cl,i
O=C1C(=O)c2ccccc2-c2ccccc21,98
SMILES,ROC1-CUL1 inh
CCCCN(C(=O)c1ccccc1)C1=CC2CCC(C1)N2C (stereo not given),i
CCOC(=O)c1c(C)n(Cc2ccccc2)c2cc(Br)c(OC)cc12,i
CCOc1ccc(N2C(=O)/C(=C/c3cc(C)n(-c4ccc(S(N)(=O)=O)cc4)c3C)C(=O)NC2=S)cc1,28
Clc1ccc(C2CCNCC2)cc1,i
COC(=O)C1C(=N)Oc2c(c(=O)oc3ccccc23)C1c1cccnc1 (stereo not given),i
CC1=CC(=C2C(=O)NC(=O)NC2=O)C=C(C)N1c1ccc(C(=O)O)cc1,i
COc1ccc(C=C2C(=O)NC(=S)NC2=O)cc1OC(=O)c1ccccc1,i
COc1ccc(N2C(=O)/C(=C/c3cccn3-c3cccc(C(=O)O)c3)C(=O)NC2=S)c(OC)c1,63
CC(=O)C1C2c3ccccc3OC1(C)N=c1s/c(=C/c3ccc(-c4ccccc4Cl)o3)c(=O)n12 (stereo not given),i
Cc1ccc(OCCn2c(C)c(C=C3C(=O)NC(=S)NC3=O)c3ccccc32)c(C)c1,i
COc1ccc(-n2cccc2C=C2C(=O)NC(=O)NC2=O)cc1,i
O=C1NC(=S)NC(=O)C12C(c1ccccc1)NC(=S)NC2c1ccccc1 (stereo not given),35
Nc1n[nH]c2c1=C(c1ccccc1)N=P(c1ccccc1)(c1ccccc1)N=2,i
Cc1ccccc1-n1c(=O)[nH]c2ccc(Cl)cc2c1=O,i
CN1N=CC(Br)C(=O)C1=O (stereo not given),i
CCn1nc(C)c(-c2ccnc(NCc3c(C)cc(C)nc3OC)n2)c1C,i
C=CCN1C(=O)C2(C3=C(CCCC3=O)OC(=N)C2C(=O)OCC)c2ccccc21 (stereo not given),i
CC(C)(C)N1C(=O)NC(=O)/C(=C/c2c(Cl)cccc2Cl)C1=O,26
CCCCOC(=O)c1cc(-c2ccc(C=C3C(=O)NC(=O)NC3=O)o2)ccc1Cl,98
C=CCN1C(=O)/C(=C/c2ccc(Br)s2)C(=O)NC1=S,i
O=C1NC(=S)NC(=O)C1=Cc1ccc(O)c(O)c1,i
Cc1cc(N(CCCl)CCCl)ccc1/C=N/N=C(\N)c1ccccn1,i
Cc1ccc2nc(-c3cccc(OC(=O)N(C)C)c3)cn2c1,i
CCC1(C)Cc2ccccc2C2=[N+]1CCS2 (stereo not given),i
CSc1ncc(CN2CCCC(C(=O)c3ccc4c(c3)OCO4)C2)cn1 (stereo not given),i
Clc1cc(-c2ccccc2)c(Cl)c(Cl)c1Cl,i
N#CC(C#N)=Cc1csc2ccccc12,i
Nc1nonc1C1=NOC(c2nonc2N)=NO1,i
CN1CCN(c2ccc(C(F)(F)F)cn2)CC1,i
N#CC(C#N)=Cc1ccc([N+](=O)[O-])s1,27

# High-throughput results: PubChem, Pan Lab, Icahn School of Medicine at Mount Sinai
